The test system of the assay is HepG2. Nature of the assay: GSK_TCMDC: Percent inhibition of human HepG2 cell line. Test compounds present at 10uM. Format: functional.
As a reminder, the Inhibition is how much of the control response was suppressed. A low value points to a weak effect. Consider `CS(=O)(=O)Nc1ccc2[nH]cc(C3CCN(CC4CCC(NC(=O)/C=C/c5ccc(Cl)c(Cl)c5)CC4)CC3)c2n1` (stereo not drawn), for which the Inhibition is listed as 2%. The result for `O=C(NC1CCN(Cc2ccccc2)CC1)c1csc2nc(-c3ccc(Cl)cc3)cn12` reads 19%.

For `O=C(O)C(F)(F)F.O=S(=O)(NCCN1CCCC1)c1cccc(-c2ccc(CNCc3ccc(F)cc3)cc2)c1`, the Inhibition is recorded as 38%. The compound `O=C(Nc1ccc(C(F)(F)F)cc1)Nc1ccccc1N1CCNCC1.O=C(O)C(F)(F)F` returned an Inhibition of 39%. As to `CC(C)CCN1CCC(Oc2ccc(NC(=O)c3cccs3)cc2Cl)CC1.O=C(O)C(F)(F)F`, the Inhibition stood at 31%. Then `CNC(=O)c1ccccc1Nc1nc(Nc2ccc(N3CCOCC3)cc2)ncc1Cl.Cl`, with 75%; and `O=C(Nc1ccc(Cl)c(Cl)c1)Nc1ccc(F)c([N+](=O)[O-])c1`, with 49%. The result for `CN(CCc1ccccn1)c1cccc2c1nc(-c1cccnc1)n2CCNCc1ccccc1.O=C(O)C(F)(F)F` reads 12%. Turning to `C=CCn1cc(C2CCN(CCCCNC(=O)c3sc(-c4ccc(C(F)(F)F)cc4)nc3CO)CC2)c2cc(OC)ccc21`, the Inhibition was found to be 40%.

`N#Cc1cccc(NC(=O)Nc2cccc(OC3CCN(Cc4ccccc4)CC3)c2)c1.O=C(O)C(F)(F)F`: the Inhibition stood at 5%.

As to `COc1ccc(NCCCNc2ccnc3ccccc23)cc1`, the Inhibition was 34%. The result for `COC(=O)c1cccc(CNCc2ccc(-c3cccc(-c4nc5cc(C(F)(F)F)ccc5[nH]4)c3)cc2)c1.O=C(O)C(F)(F)F` reads 5%. In turn, `Cc1cccc2nc(-c3ccc(-c4ccc(CN5CCN(c6ccncc6)CC5)cc4)cc3)[nH]c12.O=C(O)C(F)(F)F` returned an Inhibition of 98%.

Source of the values: ChEMBL document CHEMBL1157539, “Thousands of chemical starting points for antimalarial lead identification” (Nature, 2010).
